# Compound activity (PubChem)
# Many of the other results were omitted from the sample, so hits are more common in it than they were.
# RmlCD inh mix = RmlC and RmlD coupled enzyme inhibitors, primary screen, biochemical, 384-well, compound mixtures, retest | AID 1532, 2009 | RmlC/RmlD coupled enzyme inhibition, 384-well mixture HTS | 0.39% of 110,000 active | inhibition, % at 5.5 µM; in the data active = inhibition above about 30%, passing the limit was not always enough; inconclusive = no clear call, values can overlap the other calls
# HIV RNase H inh-1 = HIV-1 RT RNase H inhibitors, primary screen, biochemical, fluorescence | Gag-Pol polyprotein (Human immunodeficiency virus type 1 group M subtype B (isolate … | RT-RNase H RNA/DNA duplex cleavage | inhibition, % at 10 µM | 1.9% of 65,000 active | AID 565, 2006; in the data active = inhibition above about 50%
# HIV RNase H inh-2 = HIV-1 RT RNase H inhibitors, retest, confirmation, biochemical | inhibition, % at 10 µM | shares compounds with HIV RNase H inh-1 | Recombinant RT RNase H, fluorescent RNA/DNA duplex cleavage | 39% of 1,000 active; in the data active = inhibition above about 48%; inconclusive = no clear call, values can overlap the other calls
# * marks the source's active call; other numbers are inactive results; ? = inconclusive; nt = no result given.
SMILES,RmlCD inh mix,HIV RNase H inh-1,HIV RNase H inh-2
COC(=O)c1cc2oc(C)cc2n1CC(=O)N1CCCc2ccccc21,nt,-11,nt
Cc1cc(C)cc(NS(=O)(=O)c2ccc3oc(=O)ccc3c2)c1,5,nt,nt
N#Cc1c2c(c(-c3ccco3)[nH]c1=O)CCCC2,-5,-7,nt
O=C(c1ccco1)c1nnn(Cc2ccccc2)c1-c1ccccc1,5,-23,nt
CCOC(=O)C1CCCN(C(=O)Cn2cnc3c2c(=O)n(C)c(=O)n3C)C1 (stereo not given),8,-8,nt
CC(C(=O)Nc1ccccn1)N1C(=O)C2C3C=CC(C3)C2C1=O (stereo not given),1,74*,18
O=C1CC(c2ccccc2)Cc2nc(N3CCc4ccccc43)ncc21 (stereo not given),-2,78*,94*
CCCCSc1nnc(NC(=O)CCc2ccccc2)s1,1,nt,nt
CC(=O)N1CCN(c2nc(-c3ccco3)c3c(c2C#N)CC(C)(C)SC3)CC1,-35,nt,nt
COc1ccc(CN(C#N)c2nc(SC)nc(N(C)C)n2)cc1,-15,-17,nt
COc1ccc(CC(=O)Nc2ccc(-c3noc(-c4cccc(OC)c4)n3)cc2)cc1,7,79*,62*
CCCc1nnc2n1N=C(c1ccc(OC)c(OC)c1)CS2,-9,-17,nt
O=C(CSC1=NS(=O)(=O)c2ccccc21)Nc1ccccc1,0,55*,7
c1ccc2[nH]c(CN3CCOCC3)nc2c1,-8,nt,nt
Cc1cccc(-c2nsc(SCC(=O)Nc3cc(C)on3)n2)c1,-7,70*,48
CCOC(=O)c1c(C)oc2ccc(OCc3cc(C(=O)OC)oc3C)cc12,6,nt,nt
O=C1CC(Sc2ncccn2)C(=O)N1c1ccccc1C(F)(F)F (stereo not given),-8,70*,0
CCOC(=O)[C@@H]1[C@H]2COc3ccccc3[C@@H]2N2C(=O)N(c3ccc(OC)cc3)C(=O)[C@]12C,-16,nt,nt
c1cncc(-c2nn3c(Cn4cnc5ccccc54)nnc3s2)c1,-6,97*,68*
CCCCC(=O)Nc1cc(OC)c(NC(=O)C2CCCCC2)cc1OC,-11,nt,nt
Cc1sc(-n2c(C)ccc2C)c(C#N)c1C,7,65*,?
N#Cc1c(N)oc(-c2ccco2)c1-c1ccco1,-33,-45,nt
COC(=O)c1cc(-c2c(C)oc3cc(OC(C)C)ccc3c2=O)c(C)o1,-1,-11,nt
N#Cc1c(N)sc(=S)c2c1CCCCC2,-10,58*,9
Cc1sc2c(=O)n3c(nc2c1C(=O)NCCCN1CCOCC1)CCCCC3,4,-6,nt
SMILES,RmlCD inh mix,HIV RNase H inh-1,HIV RNase H inh-2
O=c1c2[nH]c3ccc(F)cc3c2ncn1CCN1CCOCC1,5,70*,-1
O=C(NCc1ccccc1)c1c(O)c2cccc3c2n(c1=O)CCC3,-11,-35,nt
Cc1cc(C)cc(SCc2noc(C(=O)NCCCN3CCOCC3)c2C(=O)NCCCN2CCOCC2)c1,-2,nt,nt
O=C(c1cccn2c(=O)c3ccccc3nc12)N1CCN(Cc2ccc3c(c2)OCO3)CC1,3,-16,nt
CCCCN(C)C(=O)c1coc(=O)c2ccccc12,1,-6,nt
Cc1ccc(CN2C(=O)CCC2C(=O)NCCN(CC(C)C)CC(C)C)cc1 (stereo not given),-7,-4,nt
CCOC(=O)CSc1nc(C)cc(C)c1C#N,-4,nt,nt
COCCn1c(SCC(=O)Nc2ccc(NC(=O)c3ccco3)c(OC)c2)nc2ccccc2c1=O,-12,nt,nt
CCN(CC)S(=O)(=O)c1cccc(-c2nnc(SCc3nnc(-c4cccs4)o3)n2N)c1,-22,4,nt
CCOC(=O)C1=C(C)N(CCCC(=O)O)C(=O)NC1c1ccccc1OS(=O)(=O)c1ccccc1[N+](=O)[O-] (stereo not given),7,nt,nt
COc1ccc(CCNC(=O)CCCn2c(SCC#N)nc3ccccc3c2=O)cc1OC,15,-14,nt
CCC(=O)Nc1cccc(C2=NOC3(C2)C[C@H](C(N)=O)N(C(=O)CC#N)C3)c1 (stereo not given in full),6,nt,nt
CCn1c(SCc2ccc(OC)cc2)nnc1-c1ccncc1,1,0,nt
COC(=O)c1ccccc1NC(=O)CN1C(=O)C2CCCN2c2ncc(Cl)cc21 (stereo not given),-7,60*,?
COCCN1CSC(=S)N(Cc2ccco2)C1,4,63*,-8
O=C(CSc1nc2c(c(=O)[nH]1)CCC2)Nc1cccc(Cl)c1,-9,87*,38
COC(=O)/C(=C(/F)SCC(C)=O)C(F)(F)F,13,nt,nt
Cc1cc(C)c2c(=O)n(CC(=O)N3CCC(N4CCCCC4)CC3)sc2n1,8,83*,58*
CC(C)Cn1c(=O)c(C(=O)Nc2ccncc2)c(O)c2ccccc21,nt,71*,47
c1cc(-c2cc3cc(N4CCOCC4)ccc3o2)cs1,-16,nt,nt
CNc1sc(C(=O)c2cccs2)c(N)c1-c1nc2ccccc2s1,nt,75*,38
CCOC(=O)C1CCN(C(=S)Nc2cc(OC)c(OC)cc2C(=O)OC)CC1,6,nt,nt
COC(=O)c1c(N)n(-c2ccc(N3CCOCC3)cc2)c2nc3ccccc3nc12,nt,0,nt
O=C(Nc1ccccc1)c1ccc2nc(-c3ccco3)c(-c3ccco3)nc2c1,-26,100*,28
O=C(COc1ccccc1)Nc1nc(-c2ccc(S(=O)(=O)N3CCOCC3)cc2)cs1,-1,66*,20
SMILES,RmlCD inh mix,HIV RNase H inh-1,HIV RNase H inh-2
COC(=O)[C@H](Cc1ccccc1)NC(=O)NCCC1=CCCCC1,-7,nt,nt
O=C(CN1CCCC1=O)NC1(C(F)(F)F)NC(=O)N(Cc2ccccc2)C1=O (stereo not given),6,1,nt
COc1ccc(CNC(=O)c2c(O)c3cccc4c3n(c2=O)CCC4)cc1,11,-14,nt
COc1cc2[nH]c(=O)n(CCC(=O)N3CCN(c4cccc(C)c4C)CC3)c(=O)c2cc1OC,9,61*,46
Cc1cc(-c2nc3c4c5c(sc4[nH]c(=O)n3n2)CCC5)c(C)o1,-7,81*,?
Cc1ccc(C2C=C(c3ccccc3)Nc3ncnn32)cc1 (stereo not given),10,nt,nt
O=C(Sc1nnnn1C1CCCCC1)c1cccs1,7,62*,40
CCOc1ccccc1-c1nc(-c2ccc(NC(=O)Cc3ccc(OC)cc3)cc2)no1,-94,64*,?
Cc1ccc(Cn2c(SCC(C)C)nc3c2c(=O)[nH]c(=O)n3C)cc1,-5,87*,58*
COC(=O)CCCCCN1C(=O)NC(C2CC2)C(C(=O)OCc2ccccc2)=C1C (stereo not given),-14,nt,nt
COC(=O)CN1C(=O)C(O)(CC(=O)c2ccccc2)c2ccccc21 (stereo not given),nt,19,nt
Cc1ccc(-n2c(N)c(C(=O)NCc3cccnc3)sc2=S)cc1,8,nt,nt
CC(C)CCn1c(SCCc2ccccc2)nc2c1c(=O)[nH]c(=O)n2C,34,74*,5
COc1ccc2cc(CN(CC3CCCO3)S(=O)(=O)c3ccccc3Cl)c(=O)[nH]c2c1 (stereo not given),2,nt,nt
CC(c1ccccc1)C1C(C#N)=C(N)SC(N)=C1C#N (stereo not given),5,-6,nt
CCC(NC(=O)NCc1cccnc1)(C(F)(F)F)C(F)(F)F,-8,2,nt
Cc1cc(=O)oc2cc(Oc3ncccn3)ccc12,-10,-3,nt
CC(C)OC(=O)CSc1nnc(-c2ccncc2)n1N,-5,5,nt
CCOC(=O)c1nnn(-c2nonc2N)c1CSc1ccccn1,17,-39,nt
CCN(CC)C1=CC(=O)OC12CCCCC2,3,55*,65*
